Only some compounds are listed: those with a hit (about 10% of all), similar ones and a draw of the others.
HEK cytotox: cytotoxic compounds in HEK 293 cells. 6.6% of 94,000 active. Potency, µM (series often up to 115 µM), without a hit: at the top dose activity change, negative = cytotoxicity, most hits filed as inhibitors. HEK 293 viability, ATP luminescence (CellTiter-Glo), 48-72 h; note: nearly all actives have a fitted effect of over 60% in size
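ATP-coupled CellTiter-Glo luminescence served as viability read-out, recorded 10 min after reagent addition at room temperature. HEK 293 cells, 250 cells/well, had been incubated with pintool-transferred compound for 48 or 72 hr at 37 degree Celsius.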
NIH3T3 tox: NIH 3T3 cell cytotoxicity; NIH 3T3 viability, CellTiter-Glo ATP luminescence, 48-72 h; Potency, µM (titrated, usually from 96.7 µM), for the others: top-dose activity change, negative = cytotoxicity, hits mostly inhibitors; 4.3% of 94,000 active; note: nearly all actives have a fitted effect of over 55% in size
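First NIH 3T3 cells are plated at 400 cells/well; next compound is pinned in; then plates incubate 48 or 72 hr at 37 °C; finally CellTiter-Glo is added and luminescence read after 10 min.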
Luciferase inh: inhibitors of firefly (Photinus pyralis) luciferase. Potency, µM (highest dose often 115 µM), hits mostly inhibitors. AID 1347043. 2.5% of 76,000 active. P08659. purified P. pyralis luciferase, luminescence, biochemical; note: nearly all actives have a fitted effect of over 65% in size
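Biochemical qHTS: compound (6-point titration) added to 10uM D-luciferin plus 10uM ATP in Tris acetate pH 7.5 buffer with Mg, Tween-20 and BSA, then purified enzyme at 10nM; light output imaged.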
GPT2 inh: inhibitors of human GPT2 alanine aminotransferase | AID 1671188 | 0.25% of 100,000 active | Recombinant GPT2, coupled pyruvate oxidase/HRP Amplex Red fluorescence | Potency, µM (top dose mostly 57.7 µM), for inactives: at the top dose activity change, negative = inhibition, hits mostly inhibitors; note: nearly all actives have a fitted effect of over 60% in size
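GPT2 10ng/uL, a-KG 250uM, L-Ala 2mM, HEPES pH7.5 + 0.0001% Tween; 30 min RT. Then Amplex mix (PO/HRP/ThPP), 30 min RT dark, fluorescence. AOA 50uM used as positive control.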
hNpr1 antagonist: antagonists of human natriuretic peptide receptor Npr1; Potency, µM (highest dose often 46.3 µM), inactives show top-dose activity change, negative = inhibition, usual class: inhibitors; P16066; HEK293 hNpr1 GloSensor cGMP, ANP-stimulated luminescence; 1.6% of 76,000 active; calls by dose curve; note: nearly all actives have a fitted effect of over 60% in size
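HEK293 cells stably expressing human Npr1 and cGMP GloSensor pGS-40F, loaded 2 h with 2% GloSensor reagent, given compound 30 min at room temperature. Luminescence read before and 20 min after 0.1 nM hNppA.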
An asterisk follows results filed as active; i = inactive; ? = inconclusive; / = no result shown; ! = not active in a repeat; [ ] = dose if it differs, or a comment. Unless noted, calls come from the whole dose curve; as a rule, active = well fitted curve in the direction sought with a large enough effect; inconclusive = small, poorly fitted or top-dose-only effect, or another doubt; inactive = no such curve, though single readings can be large; an effect the other way counts as inactive or inconclusive. % is set by controls: 0 for no effect and ±100 for the full control effect; potency is the fitted concentration of half-maximal effect.

SMILES | HEK cytotox | NIH3T3 tox | Luciferase inh | GPT2 inh | hNpr1 antagonist
COc1ccc(-c2cc(-c3ccc(F)cc3OC)cn3cncc23)cc1 | ? | ? | i | ? | -5%[70.6 µM]
CC1=C[C@@H](CN2CCN(c3cnccn3)CC2)[C@H](C(C)C)C[C@H]1Cc1nnc(-c2cccnc2)o1 | 35µM* | ? | i | ? | ?
COCCCNC(=O)C(NC(=O)c1ccccc1C)C1CCN(C(=O)c2ccc(F)cc2)CC1 (centres undefined) | 0% | 3% | i | i | -3%
CCOC(=O)c1ccc(NC(=O)CC2CCCCN(C)C2=O)cc1 (centres undefined) | -19% | -7% | i | 3% | -2%
Fc1ccc2nc(CO[C@H]3CN(Cc4cnc5ccccc5c4)C[C@H]3F)[nH]c2c1 | 71µM* | ? | i | -2%[88.5 µM] | ?
COc1ccc(-c2noc([C@@H]3C[C@@H](O)CN3C3CCN(C)CC3)n2)cc1 | -23%[172 µM] | -10%[174 µM] | 71µM* | 3%[88.5 µM] | 7%[70.6 µM]
CNC(=O)c1cc(C2CC2)nc2c1c(C1CCCN(C(=O)c3ccccn3)C1)nn2C (centres undefined) | 2% | -19% | / | / | /
COCCCNc1ncccc1-c1cc(-c2ccccc2)nc2c(C)noc12 | 112µM* | ? | i | 1%[88.5 µM] | 5%[70.6 µM]
CCC(=O)N1CCc2c(C(=O)Nc3cc(OC)cc(OC)c3)cccc21 | -4% | i | i | 1% | -1%
COc1ccccc1Nc1ccnc(N2CCCC(C(=O)NCc3cccc(Cl)c3)C2)n1 (centres undefined) | ? | 13µM* | / | i | /
Cc1ccc(-c2cc3c(=O)n(CCNC(=O)c4cc(F)ccc4F)ccn3n2)c(C)c1 | -10% | -19% | ? | i | -20%
N#Cc1ccc2nc([C@H]3CCN(Cc4ccccn4)C3)[nH]c2c1 | 100µM* | 63µM* | ? | -9%[88.5 µM] | 4%[70.6 µM]
CC(=O)N1CCC(c2nnc3n2C(C(=O)NCc2ccc(F)c(F)c2)CC3)CC1 (centres undefined) | i | 4% | / | -2% | /
COc1ccc(F)cc1-c1cccc(C(=O)NCCNC(=O)c2ccc(F)cc2)c1 | 35µM* | ? | / | -5% | /
COc1ccccc1CN1C[C@@H](CO)[C@H](c2ccncc2)C1 | -7% | -21% | i | 5% | 2%
COc1ccc(F)cc1-c1ccc(CN2CCC(NC(=O)Nc3ccc(Cl)cc3)C2)cc1 (centres undefined) | 13µM* | 11µM* | / | / | /
Cc1cc(C)c(S(=O)(=O)N2CCCC(Cn3cc(CO)nn3)C2)c(C)c1 (centres undefined) | -22% | -27% | i | -12% | 12%
O=C(NC1CCCC1)N1CCN(c2nccc(Nc3ccccc3F)n2)CC1 | 45µM* | ? | / | i | /
Cc1nn(-c2ccccc2)c2c1C(C1CC1)N(CC1CN(C(=O)C3CCCC3)C1)C2=O (centres undefined) | ? | 45µM* | / | / | /
O=C(NCCc1ccccn1)c1nc(-c2ccccc2)cc2[nH]ccc12 | 79µM* | ? | ? | -3%[88.5 µM] | -22%[70.6 µM]
CCCC(=O)N1CCn2c(nnc2[C@@H]2C[C@@H](O)CN2Cc2ccccc2)C1 | -4% | -8% | i | i | 1%
COc1ccc(C(=O)N2CCN(c3nccc(Nc4ccccc4F)n3)CC2)cc1 | ? | ? | / | 3% | /
COc1ccc(-c2ccccc2C(=O)N2CCC(NC(=O)c3cccc(Cl)c3)CC2)nn1 | -8% | i | / | / | /
O=C(C1CCN(c2nccc(Nc3ccccc3Cl)n2)CC1)N1CCC(c2ccccc2)CC1 | 32µM* | 40µM* | / | i | /
COc1ccc(-c2c(C(=O)NCc3ccc(Cl)cc3)nc3sccn23)cc1 | ? | ? | / | i | /
SMILES | HEK cytotox | NIH3T3 tox | Luciferase inh | GPT2 inh | hNpr1 antagonist
O=C(CC1CCCCC1)Nc1cccc(-c2nnc3n2CCCC3)c1 | -2% | -5% | i | i | -10%
Cc1nn(-c2ccccc2)c2c1C(C(C)C)N(C1CN(C(=O)C3CCCC3)C1)C2=O (centres undefined) | 45µM* | 40µM* | / | / | /
Cc1nn2c(c1-c1cccc3cn[nH]c13)N(C(=O)COc1ccccc1C(N)=O)CCC2 | i | 25µM* | i | -14%[88.5 µM] | -20%[70.6 µM]
O=c1[nH]c(C2CCCN(Cc3ccc(-c4ccccc4)cc3)C2)nc2ccc(F)cc12 (centres undefined) | 32µM*! | ? | i | 0% | ?
O=c1[nH]c(C2CCCN(Cc3ccc(F)cc3)C2)nn1-c1ccccc1 (centres undefined) | -18% | -30% | i | ? | -2%
Cc1ccc(C(=O)N2CCCC3(C2)Nc2cccnc2NC3=NC2CCCC2)cc1F (centres undefined) | 71µM* | ? | i | -27% | 3%
Cc1nc2c(c(N(C)Cc3noc(C4CCCC4)n3)n1)CCNCC2 | 2% | 2% | i | i | -2%
COc1ccc(CNC(=O)c2nc(-c3ccccc3OC)cc3c2ccn3C)cc1OC | ? | -27%[138 µM] | i | -50%[88.5 µM] | 1%[70.6 µM]
Cc1ccc(CN2C[C@H](O)C[C@H]2c2nc(-c3ccc(F)cc3)no2)cc1 | ? | ? | i | -25%[88.5 µM] | 2%[70.6 µM]
COC(=O)[C@@H]1Cc2c([nH]c3ccccc23)[C@H]2C[C@H](NCCc3cnc[nH]3)C[C@@H](c3ccccc3F)N21 | 22µM* | ? | i | -2% | -21%
COc1ccccc1-c1ccc(CN2CCCCC2C(=O)NCc2ccccc2Cl)cc1 (centres undefined) | ? | 28µM* | / | / | /
O=C(c1cccnc1)N1CCC(N2C(=O)C3(CCCCC3)C2c2ccncc2)CC1 (centres undefined) | -2% | 0% | / | i | /
CN1CC2(CCN(C(=O)NCCc3ccccc3)CC2)CC1C(=O)N1CCOCC1 (centres undefined) | 5% | -1% | i | i | -10%
Fc1ccc(-c2cc(CC3(NCc4ccc(OC(F)(F)F)cc4)COC3)no2)cc1 | 79µM* | 100µM* | i | -11%[88.5 µM] | ?
O=C(CCc1nc(-c2ccccc2)no1)NC1CCCN(CCCc2ccccc2)C1 (centres undefined) | 45µM* | ? | i | i | -9%
Cc1nc(CC(=O)NCc2ccc3[nH]c(-c4ccc(F)cc4)c(C)c3c2)cs1 | ? | ? | 35µM* | i | ?
O=C(c1ccccc1F)N1CCN(c2cc(-c3ccc(F)cc3)[nH]n2)CC1 | ? | ? | i | i | ?
OC[C@@H]1CNC[C@H]1C1CCN(Cc2ccc(OC(F)(F)F)cc2)CC1 | 40µM* | ? | i | i | -2%
CCCNC(=O)N1CC(Oc2ccc(-c3nc(-c4ccccc4)no3)cc2)C1 | -51% | -41% | ? | i | 0.4µM*
O=c1cc(N2CCOCC2)oc2c(-c3ccc(F)cc3)nccc12 | ? | 32µM* | i | 2%[88.5 µM] | 2%[70.6 µM]
COc1cccc(-c2cn3cc(C(=O)NCc4cccc(C(F)(F)F)c4)nc3s2)c1 | ? | ? | / | i | /
CN(Cc1cccnc1)Cc1nc(C2(O)CCN(Cc3ccc(F)cc3)CC2)cs1 | ? | ? | i | 1%[88.5 µM] | ?
COc1ccc(C(=O)N2CCC3(CC2)NCCc2c3[nH]c3ccccc23)c(OC)n1 | ? | ? | i | i | -10%
Cc1ccc(CN2Cc3[nH]cnc3C[C@H]2C(=O)NCc2ccc(C(F)(F)F)cc2)cc1 | 71µM* | 100µM* | i | -8%[88.5 µM] | -18%[70.6 µM]

Assay outcomes from PubChem BioAssay.
